Screening results: PubChem BioAssay, several laboratories
Yp Topo-I inh: inhibitors of Yersinia pestis topoisomerase I | Y. pestis Topo-I cleavage product accumulation, plate reader | activity, % at 10 µM | hit rate 0.064% among 360,000; in the data active = activity above about 50%, passing the limit was not always enough; inconclusive = no clear call, values can overlap the other calls
PrP 5UTR inh: suppresses PrP 5' UTR mRNA reporter expression; inhibition, % (concentration not given with the values); cell-based PrP 5' UTR mRNA reporter, plate reader; hit rate 0.35% among 340,000; in the data active = inhibition above about 52%; note: 0 = median of the neutral control wells
BJeLR lethal: BJeLR cell viability loss; BJeLR (HRASV12) viability, CellTiter-Glo ATP luminescence, 48 h; inhibition, % (concentration not given with the values); hit rate 0.17% among 300,000; in the data active = inhibition above about 50%; inconclusive = no clear call, values can overlap the other calls
Sa ugtP lethal: compounds lethal to S. aureus RN4220 ugtP deletion mutant | OD600 growth, 16 h | growth inhibition, % (test concentration not listed) | hit rate 0.54% among 330,000 | AID 1259309; in the data active = growth inhibition above about 68%;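 note: plate controls were untreated wells for no effect and antibiotic for full effect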
PfHsp40 yeast: rescue of PfHsp40-mediated yeast toxicity | growth rescue, % at 12.5 µM | hit rate 0.68% among 340,000 | AID 504582 | S. cerevisiae expressing PfHsp40, growth rescue, ATP luminescence; in the data active = growth rescue above about 28%, passing the limit was not always enough; inconclusive = no clear call, values can overlap the other calls;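 note: yeast W303a lacking pdr1 and pdr3 grown in galactose medium; growth measured after three days at 30 °C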
Sa RN4220 lethal: kills Staphylococcus aureus RN4220. S. aureus RN4220 growth, OD600, 16 h. inhibition, % (concentration not given with the values). hit rate 0.33% among 330,000. AID 1259311; in the data active = inhibition above about 85%;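 note: plate controls were untreated cells for no effect and reference antibiotic for full effect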
PrP UTR cherry: prion 5' UTR mRNA inhibition, cherry-pick retest; shares compounds with PrP 5UTR inh; cell-based prion protein 5' UTR reporter, plate reader; inhibition, % at 2.5 µM; hit rate 48% among 1,100; AID 504592; in the data active = inhibition above about 54%; inconclusive = no clear call, values can overlap the other calls
Active calls of the source: *; ? = inconclusive; · = no result given. Most compounds without a hit are left out; they make up all but 1.4% or so of the library.

SMILES | Yp Topo-I inh | PrP 5UTR inh | BJeLR lethal | Sa ugtP lethal | PfHsp40 yeast | Sa RN4220 lethal | PrP UTR cherry
COC(=O)C1=C(c2ccc(S(C)(=O)=O)cc2)CC2CCC1N2C(=O)NCCO (stereo not drawn) | · | · | · | -7.3 | · | 5.5 | ·
COc1cc2c(c(OC)c1OC)-c1ccc(N(C)CC(OC)OC)c(=O)cc1[C@@H](NC(C)=O)CC2 | 4.2 | 26.4 | 49.7 | 2.7 | 10.8 | 4.3 | ·
O=[N+]([O-])c1ccc2c(c1)C(=NO)c1cc(Cl)c(Cl)cc1-2 | -24.6 | -16.7 | · | · | 0.4 | · | ·
C/C(=N\Nc1nc(N2CCCCC2)nc(N2CCOCC2)n1)c1ccccc1O | 6.9 | 80.6* | 2.8 | · | 3.4 | · | 11.1
CCn1c(C)nc2cc(-c3nc4n(n3)Cc3ccccc3-4)ccc21 | 7.9 | 94.2* | 62.8* | 23.1 | -3.6 | 20.0 | 95.6*
COc1ccc(S(=O)(=O)NCC(c2cccnc2)N2CCN(c3ccc(F)cc3)CC2)cc1C (stereo not drawn) | 36.3 | 52.4* | -7.0 | -10.2 | -0.5 | -18.5 | -2.1
COC(=O)C1=C(c2ccc(Cl)c(C(F)(F)F)c2)CC2CCC1N2C(=O)NCc1ccco1 (stereo not drawn) | · | · | · | -14.8 | · | -5.0 | ·
Cc1cc(=O)oc(C)c1C(=O)N1CCN(C(c2ccccc2)c2ccccc2)CC1 | 4.1 | 72.5* | 8.5 | 0.9 | -0.2 | 6.4 | -21.2
O=C(CN1C(=O)c2ccccc2S1(=O)=O)c1ccc2c(c1)OCCCO2 | -2.0 | 94.9* | -2.9 | 4.3 | -0.6 | 3.1 | 97.3*
CCC(=CC(=O)c1ccncc1)Nc1ccc(Br)cc1 | · | · | · | -2.4 | · | 4.3 | ·
O=C(NCc1ccco1)c1cc(-c2ccccc2)nn1CC1CC(c2cccnc2)=NO1 (stereo not drawn) | 3.0 | -17.9 | -3.1 | 1.2 | 0.7 | 2.0 | ·
O=c1c2ccccc2cnn1-c1nc2ccccc2[nH]1 | 2.3 | 91.7* | 82.2* | 5.9 | -6.1 | 2.3 | 90.9*
CCCCCN1C=CC(=C2C(=O)c3ccccc3C2=O)C=C1 | 6.6 | 89.3* | 51.2* | 4.6 | -0.4 | 5.3 | 89.2*
Cc1ccccc1OCC(=O)Nc1cccc(C(=O)O)c1 | -11.5 | 76.0* | 4.3 | 1.5 | 0.3 | 4.8 | 77.5*
CC(=O)Nc1ccc2nc(NC(=O)c3cccs3)sc2c1 | 4.3 | -63.8 | 13.9 | 4.1 | 1.0 | 1.1 | ·
CCOC1OC(C(=O)N2CCN(Cc3ccccc3)CC2)=CC(C)C1CCCO (stereo not drawn) | · | · | · | 2.1 | · | 2.4 | ·
N/C(=N\OC(=O)c1ccccc1Cl)c1ccccn1 | 5.2 | 76.1* | 22.4 | -0.8 | 0.4 | 4.4 | 71.1*
CC(C)c1ccc2oc(-c3cc(N)ccc3O)nc2c1 | 4.5 | 63.3* | -6.5 | 10.4 | 0.7 | -0.4 | 33.3
CC1CCN(CC(=O)N2CCCc3c2c(=O)oc2ccc(OCc4ccccc4)cc32)CC1 | -0.9 | -1.6 | 7.6 | 13.3 | -0.9 | 14.0 | ·
CSC(=Nc1ccccc1)N=C(SCc1ccccc1)N(C)C | 22.0 | 73.6* | · | · | -1.5 | · | 39.1
C#CCOCCOCCOCCNc1nc(N2CCN(C(=O)C(CCCCN)n3cc(CCCC)nn3)CC2)nc(N2CCN(C(=O)C(C(C)CC)n3cc(CCCCN)nn3)CC2)n1 (stereo not drawn) | · | · | · | 4.8 | · | 2.8 | ·
CCN(CC)c1ccc(C(=C2C=CC(=[N+](CC)CC)C=C2)c2ccc(N(CC)CC)cc2)cc1 | -39.9 | 52.5* | · | 36.3 | -5.9 | 45.1 | ?
COc1ccc(S(=O)(=O)Nc2cccc3c2OC(CN(C)S(=O)(=O)c2ccc(Cl)cc2)C(C)CN(C(C)CO)C3=O)cc1 (stereo not drawn) | · | · | · | -15.5 | · | -0.1 | ·
CCOC(=O)c1c(C)[nH]c(C(=O)N/N=C/c2ccc(Br)cc2)c1C | 2.7 | 55.1* | 45.6 | · | 0.0 | · | 87.7*
CC(NC(=O)c1nc[nH]c1C(=O)NC1CCN(C(=O)OC(C)(C)C)CC1)c1ccccc1 (stereo not drawn) | · | · | · | 3.8 | · | 5.7 | ·
CCOc1ccc(OCc2cccc(C(=O)O)c2)cc1 | -0.4 | 92.7* | 55.3* | 23.2 | -2.1 | 3.6 | 94.6*
O=C1c2ccccc2S(=O)(=O)N1Cc1nc2ccccc2s1 | 7.4 | 70.5* | 3.5 | 16.5 | 0.8 | 7.5 | ?
CCOc1ccc(NC(=O)c2ccccn2)cc1 | -4.8 | 61.8* | 13.3 | -1.7 | -2.5 | -3.8 | 72.2*
CC(C)C1S/C(=N/N=Cc2cccs2)NC1=O (stereo not drawn) | · | · | · | 9.9 | · | -1.6 | ·
